Hits are enriched below; roughly 2.4% of the tested compounds scored in any of these assays.
POLK inh: DNA polymerase kappa (human) inhibition | purified Pol kappa, fluorescent DNA synthesis assay, 10 min | Potency, µM (top dose mostly 107 µM), inactives show at the highest dose activity, negative = inhibition, most hits filed as inhibitors | 400,000 compounds, 0.53% hits | Q9UBT6 | AID 588579; note: % is set by controls: 0 for no effect and ±100 for the full control effect
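Activity was followed as the change in fluorescence between reads at 0 and 10 min after starting the reaction with 50 nM substrate. Beforehand, 10 nM polymerase had been preincubated with compound for 15 min at room temperature.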
Pol beta inh: DNA polymerase beta (human) inhibition. Potency, µM (titrated, usually from 114 µM), for inactives: at the top dose activity change, negative = inhibition, actives largely listed as inhibitors. AID 485314. Pol beta primer extension/strand displacement, fluorescence kinetic. P06746. 340,000 compounds, 1.3% hits; note: % is set by controls: 0 for no effect and ±100 for the full control effect
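Values derive from four-parameter Hill fits of normalized kinetic data: reads at 0 and 10 min following addition of 50 nM substrate to 10 nM Pol beta preincubated 15 min with compound.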
Pol iota inh: inhibitors of human DNA polymerase iota; Pol iota fluorescent replication assay, 10 min; Potency, µM (doses to about 115 µM), inactives show at the highest dose activity, negative = inhibition, most hits filed as inhibitors; 390,000 compounds, 1% hits
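Pol iota at 10 nM preincubated 15 min with compounds at room temperature; reaction started with fluorescent substrate, 50 nM final. Fluorescence read kinetically at 0 and 10 min; buffer-only wells as negative control.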
FEN1 inh: blocks human flap endonuclease 1 | AID 588795 | Recombinant FEN1 flap cleavage, fluorescence, 15 min | P39748 | Potency, µM (highest dose often 114 µM), inactives show top-dose activity change, negative = inhibition, actives largely listed as inhibitors | 390,000 compounds, 0.35% hits; note: % is set by controls: 0 for no effect and ±100 for the full control effect; nearly all actives have a fitted effect of over 65% in size
Target sequence (P39748 whole entry, looked up): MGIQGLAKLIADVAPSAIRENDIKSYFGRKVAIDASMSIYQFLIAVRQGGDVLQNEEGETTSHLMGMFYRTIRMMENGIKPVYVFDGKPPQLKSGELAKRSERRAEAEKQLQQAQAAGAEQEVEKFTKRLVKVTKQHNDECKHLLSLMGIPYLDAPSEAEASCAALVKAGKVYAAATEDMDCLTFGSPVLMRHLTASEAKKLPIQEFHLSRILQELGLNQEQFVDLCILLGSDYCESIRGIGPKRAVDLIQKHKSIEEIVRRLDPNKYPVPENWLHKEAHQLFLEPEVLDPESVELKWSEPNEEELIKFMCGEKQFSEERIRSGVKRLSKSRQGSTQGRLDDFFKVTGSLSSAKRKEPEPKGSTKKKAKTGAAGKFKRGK
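In this screen, 50 nM flap DNA substrate was added to 10 nM FEN1 pretreated with compound for 15 min at room temperature; cleavage was followed with reads at 0 and 15 min, and Hill fitting gave concentration–response parameters.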
WRN inhibitor: inhibitors of human WRN helicase. 360,000 compounds, 0.46% hits. Potency, µM (highest dose often 114 µM), inactives show at the highest dose activity change, negative = inhibition, actives largely listed as inhibitors. Q14191. WRN helicase unwinding, fluorescent forked duplex, kinetic. AID 651768; note: % is set by controls: 0 for no effect and ±100 for the full control effect; nearly all actives have a fitted effect of over 55% in size
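WRN at 20 nM final was preincubated with compound for 15 min at room temperature; reaction started with 100 nM forked duplex oligonucleotide carrying fluorophore and quencher plus 2 mM ATP (final). Unwinding followed kinetically by red fluorescence (ex 525/em 598 nm).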
POLH inh: DNA polymerase eta (human) inhibition; Q9Y253; recombinant Pol eta, fluorescent DNA replication assay; Potency, µM (doses to about 114 µM), without a hit: top-dose activity change, negative = inhibition, usual class: inhibitors; 390,000 compounds, 1.2% hits; AID 588591; note: % is set by controls: 0 for no effect and ±100 for the full control effect
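Fluorescent replication assay: 50 nM final substrate added after a 15 min room-temperature compound preincubation with 10 nM enzyme. Signal taken at 0 min and again at 10 min.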
An asterisk follows results filed as active; ? = inconclusive; . = not tested or not shown; [ ] = another dose, or the depositor's remark. Calls come from the whole dose curve; as a rule, active = well fitted curve in the direction sought with a large enough effect; inconclusive = small, poorly fitted or top-dose-only effect, or another doubt; inactive = no such curve, though single readings can be large; an effect the other way counts as inactive or inconclusive. Potency is the fitted concentration of half-maximal effect.

SMILES	POLK inh	Pol beta inh	Pol iota inh	FEN1 inh	WRN inhibitor	POLH inh
COc1ccc(CNC(=O)CCCc2cn(C)c3ccccc23)c(OC)c1	-0.9%[60.1 µM]	-0.1%	-24.9%	-18.6%	.	-17.0%
CC1(C)CC(=O)C(N=Nc2cc(C(F)(F)F)ccc2Cl)=C(O)C1	6.1%	-0.9%	14.5%	12.1%	3.3%	-16.2%
O=S(=O)(Nc1c(O)ccc2ccccc12)c1cccc2ccccc12	-5.4%	.	92.0%	?	22.4µM*	-10.3%
CC(C)(C)N=Cc1c(O)ccc2oc3c(c12)CCCC3	-75.1%	0.1%	?	-31.7%	3.1%[11.6 µM]	39.8µM*
COc1cccc(OCc2nc3ccccc3n2CCOc2ccccc2)c1	-2.4%	2.3%	-1.1%	-23.2%	.	?
Cc1ccc(C)c(OCCC(=O)OCC(=O)N2c3ccccc3NC(=O)C2(C)C)c1	-16.1%	.	?	1.4%	-7.5%	-11.2%
Cc1cc(C(=O)O)ccc1-n1c(C)cc(/C=C(/C#N)C(=O)Nc2ccccc2)c1C	-9.4%	-5.3%	79.4µM*	0.7%	?	?
COc1cc(/C=C2\SC(=S)N(NC(=O)c3ccc(O)cc3)C2=O)ccc1O	?	12.6µM*	50.1µM*	?	28.2µM*	?
O=C(COc1ccc(Cl)cc1Cl)Nc1ccc(C(=O)Nc2ccccc2C(=O)O)cc1	-33.2%	31.6µM*	?	-17.6%	-29.0%	7.9%
CC(=O)Nc1cccc(NC(=O)CSc2ccc(-c3sc(-c4ccccc4)nc3C)nn2)c1	?	5.62µM*	?	2.3%	.	-18.6%
O=C(NNC(=O)C1CC(c2cccs2)=NO1)Nc1ccc(Cl)cc1 (centres undefined)	-36.7%	44.7µM*	?	4.4%	-14.6%	-22.9%
CC(C)c1ccc[n+](-c2nc([O-])sc2C=O)c1	-6.9%	12.4%	-0.3%[58.9 µM]	4.8%	-3.1%	-12.4%
CCOc1ccc(NC(=O)CN(C)C(=O)Cc2c(C)nc3ccccc3c2C)cc1OCC	-18.3%	22.4µM*	-18.1%	-1.0%	-27.9%	?
COc1cc2cc(CN(Cc3nnnn3Cc3ccco3)C3CCCCC3)c(=O)[nH]c2cc1OC	?	44.7µM*	?	-1.3%	?	?
COc1ccc(NC(=O)Cn2nc(C)c3c(C)n(-c4ccccc4)nc3c2=O)cc1OC	-5.9%	50.1µM*	?	?	.	?
COc1cc(OC)c(/C=C/c2c3ccccc3cc[n+]2C)c(OC)c1	-14.3%	.	?	?	.	.
CCOC(=O)c1ccc(NC(=O)c2cc3cc(C)ccc3n2C)cc1	-6.5%	4.2%	50.4%	16.2%	.	-16.3%
C#CCOCCOCCOCCNc1nc(N2CCN(C(=O)CCCCCCCCCCNC(=O)[C@H]([C@@H](C)CC)n3cc(CCCCCN)nn3)CC2)nc(N2CCN(C(=O)CCCCCCCCCCNC(=O)[C@H](CO)n3cc(CCCCCN)nn3)CC2)n1	-10.1%	.	?	?	56.2µM*	-18.1%
CCS(=O)(=O)c1ncc(N(Cc2ccco2)Cc2ccccc2F)c(C(=O)Nc2cccc(Cl)c2)n1	-3.3%	0.8%	46.0%	1.2%	.	-16.8%
CCOc1ccccc1NC(=O)CN1C(=O)C(=O)c2ccccc21	-2.8%	-17.0%	19.1%	-1.0%	.	-14.1%
Cc1cc(C)c(C)c(S(=O)(=O)ON2C(=O)c3ccccc3C2=O)c1C	-8.1%	3.4%	-16.2%	-19.0%	?	-14.2%
CC(C)c1ccc(C2=NC(c3ccncc3)=Nc3ccc(F)cc3N2)cc1	-13.9%	1.8%	10.7%	6.0%	.	.
CCC(=O)N1c2ccc(S(=O)(=O)CCC(=O)Nc3ccc(Br)c(C)c3)cc2CC1C (centres undefined)	-9.9%	?	3.1%	1.4%	.	-25.4%
O=C(NCCc1ccccc1)c1ccc2nc(-c3ccco3)c(-c3ccco3)nc2c1	?	7.94µM*	?	-14.5%	?	?
COc1cccc(/C=C2/Sc3ccc(C(=O)NCCN4CCCCCC4)cc3NC2=O)c1	6.5%	-2.7%	-14.1%	50.1µM*	3.3%[11.6 µM]	-14.5%
CCOc1cc(/C=C2\SC(=S)N(N3CCOCC3)C2=O)ccc1O	13.6%	0.2%	12.4%	-6.1%	-8.8%	-8.2%

Source: PubChem BioAssay
